The source made the active and inactive calls. Rule for the calls: active = hit-call score of the fitted dose curve at least 0.9, where 1 is the maximum; inactive = score below 0.9.
Target: Aryl hydrocarbon receptor (Homo sapiens) (UniProt P35869)
Test: ATG_Ahr_CIS: Attagene CIS-FACTORIAL HepG2 Assay for human Aryl Hydrocarbon Receptor (Ahr) (AID 2282930)
Conditions: HepG2 AhR cis-factorial reporter transcription; actives raise or lower the signal
How it was run: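 Endogenous factor activity is tracked through cis-promoter reporter units transfected into HepG2 cells. Transcript levels at 24 h are read by fluorescent RT-PCR and capillary electrophoresis, with activity in either direction scored relative to DMSO.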

Sequence of Aryl hydrocarbon receptor (Homo sapiens) (P35869 whole entry, looked up): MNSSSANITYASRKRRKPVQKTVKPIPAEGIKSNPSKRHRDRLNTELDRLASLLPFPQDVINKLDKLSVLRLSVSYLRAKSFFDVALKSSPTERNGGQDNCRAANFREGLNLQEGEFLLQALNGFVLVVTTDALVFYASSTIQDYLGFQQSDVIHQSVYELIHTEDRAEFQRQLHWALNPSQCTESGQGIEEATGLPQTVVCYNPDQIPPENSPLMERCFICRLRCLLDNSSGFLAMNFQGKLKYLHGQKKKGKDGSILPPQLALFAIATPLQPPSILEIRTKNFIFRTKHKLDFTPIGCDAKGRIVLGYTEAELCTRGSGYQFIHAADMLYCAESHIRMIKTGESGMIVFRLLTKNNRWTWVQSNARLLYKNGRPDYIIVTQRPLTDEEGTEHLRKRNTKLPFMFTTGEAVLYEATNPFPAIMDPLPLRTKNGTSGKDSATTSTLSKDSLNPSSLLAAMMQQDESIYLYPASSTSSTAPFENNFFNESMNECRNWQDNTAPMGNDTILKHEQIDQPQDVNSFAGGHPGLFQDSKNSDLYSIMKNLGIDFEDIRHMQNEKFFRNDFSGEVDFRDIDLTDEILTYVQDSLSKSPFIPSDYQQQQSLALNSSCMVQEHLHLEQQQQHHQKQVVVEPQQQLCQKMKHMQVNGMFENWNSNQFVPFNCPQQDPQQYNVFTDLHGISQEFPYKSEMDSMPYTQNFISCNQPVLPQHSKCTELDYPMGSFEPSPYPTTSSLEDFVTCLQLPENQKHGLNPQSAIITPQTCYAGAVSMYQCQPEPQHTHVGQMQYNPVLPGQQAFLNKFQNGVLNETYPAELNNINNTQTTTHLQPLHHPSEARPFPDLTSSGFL

Row | Structure (SMILES) | outcome | AC50
1 | COC(=O)c1ccccc1 | inactive | –
2 | CC(C)(C)NC(=O)[C@@H]1CN(Cc2cccnc2)CCN1C[C@@H](O)C[C@@H](Cc1ccccc1)C(=O)N[C@H]1c2ccccc2C[C@H]1O | – | 57.2 µM (active)
3 | Oc1ccc(Oc2ccccc2)cc1 | inactive | –
4 | CN(C)c1ccc(C(c2ccccc2)c2ccc(N(C)C)cc2)cc1 | inactive | –

Test system: not listed separately
Test: ATG_AP_1_CIS: Attagene CIS-FACTORIAL HepG2 Assay for human Activator Protein 1 (AP-1) (AID 2282931)
Conditions: HepG2 Attagene cis-factorial AP-1 reporter mRNA; actives raise or lower the signal
How it was run: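 Multiplexed HepG2 reporter assay, 24 h dosing. mRNA induction detected by RT-PCR plus capillary electrophoresis. Activity fitted in both directions against DMSO.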

Row | Structure (SMILES) | outcome | AC50
5 | CNC(=C[N+](=O)[O-])NCCSCc1csc(CN(C)C)n1 | inactive | –
6 | O=C1CCCCCCCCCCCCCC1 | – | 44.6 µM (active)
7 | CCCC(=O)OC/C=C(\C)CCC=C(C)C | inactive | –
8 | CCCCCCC(O)CCCCCCCCCCC(=O)OC (stereo not drawn) | inactive | –
9 | COC(=O)c1ccccc1 | inactive | –
10 | O=C(O)/C=C/C(=O)O | inactive | –
11 | O=S(=O)(O)c1cccc2ccccc12 | inactive | –
12 | C/C=C(\C)C(=O)OCC/C=C\CC | inactive | –
13 | CC/C=C\CC/C=C/C(OCC)OCC | inactive | –
14 | C=CCOCC(CC)(CO)COCC=C | inactive | –
15 | CN1CCCC1 | inactive | –
16 | CCO[Si](CCCN)(OCC)OCC | inactive | –
17 | CCCCCCC1CCC(=O)O1 (stereo not drawn) | inactive | –
18 | O=[N+]([O-])c1ccccc1C(F)(F)F | inactive | –
19 | CCC(=O)OCc1ccc(OC)cc1 | inactive | –
20 | CCc1cc(C(N)=S)ccn1 | inactive | –
21 | CCC(C)=NO | inactive | –
22 | COc1cccc(OC)c1C(=O)O | inactive | –
23 | C=C1CC[C@H]2C[C@@H]1C2(C)C | inactive | –
24 | CCCCCC1CCCC(=O)O1 (stereo not drawn) | inactive | –

Row | Structure (SMILES) | outcome | AC50
25 | COC(=O)[C@]1(C)CCC[C@@]2(C)[C@H]1CC=C1C=C(C(C)C)CC[C@@H]12 | – | 62.4 µM (active)
26 | Cc1cc2nc3c(=O)[nH]c(=O)nc-3n(C[C@H](O)[C@H](O)[C@H](O)CO)c2cc1C | inactive | –
27 | Cc1cc(-n2nc3ccc(Cl)cc3n2)c(O)c(C(C)(C)C)c1 | inactive | –
28 | O=C(OCc1ccccc1)c1ccccc1 | inactive | –
29 | CCCCCCC1CCCC(=O)O1 (stereo not drawn) | inactive | –
30 | c1ccc(CNc2ncnc3nc[nH]c23)cc1 | inactive | –
31 | NC(=O)c1ccc(N)cc1 | inactive | –
32 | CC(=O)Nc1c(I)c(NC(C)=O)c(I)c(C(=O)O)c1I | inactive | –
33 | CC(C)=CCOC(=O)c1ccccc1 | inactive | –
34 | CC(C)(C)NC(=O)[C@@H]1CN(Cc2cccnc2)CCN1C[C@@H](O)C[C@@H](Cc1ccccc1)C(=O)N[C@H]1c2ccccc2C[C@H]1O | inactive | –
35 | Oc1cccc2ccccc12 | inactive | –
36 | C=CN1CCCCCC1=O | inactive | –
37 | Oc1ccc(Oc2ccccc2)cc1 | inactive | –
38 | CC(=O)CCc1ccccc1 | inactive | –
39 | CNC[C@H](O)[C@@H](O)[C@H](O)[C@H](O)CO | inactive | –
40 | CN(C)c1ccc(C(c2ccccc2)c2ccc(N(C)C)cc2)cc1 | – | 100 µM (active)
41 | c1ccc2c(c1)Oc1ccccc1S2 | inactive | –
42 | CCCCCC[C@@H](O)C/C=C\CCCCCCCC(=O)O | – | 71.8 µM (active)
43 | CC[N+](CC)(CC(=O)Nc1c(C)cccc1C)Cc1ccccc1 (tested in a mixture with another compound) | inactive | –

Test system: not listed separately
Test: ATG_AP_2_CIS: Attagene CIS-FACTORIAL HepG2 Assay for human Activator Protein 2 (AP-2) (AID 2282932)
Conditions: HepG2 AP-2 cis-reporter, Attagene transcription factor profiling; actives raise or lower the signal
How it was run: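 Liver-derived HepG2 line, cis-reporter system measuring endogenous factors; 24 h dosing; reporter mRNA detected by fluorescent RT-PCR and capillary electrophoresis.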

Row | Structure (SMILES) | outcome
44 | CNC(=C[N+](=O)[O-])NCCSCc1csc(CN(C)C)n1 | inactive
45 | CCCC(=O)OC/C=C(\C)CCC=C(C)C | inactive
46 | CCCCCCC(O)CCCCCCCCCCC(=O)OC (stereo not drawn) | inactive
47 | COC(=O)c1ccccc1 | inactive
48 | O=C(O)/C=C/C(=O)O | inactive
49 | CC/C=C\CC/C=C/C(OCC)OCC | inactive
50 | C=CCOCC(CC)(CO)COCC=C | inactive
51 | CCO[Si](CCCN)(OCC)OCC | inactive
52 | CCCCCCC1CCC(=O)O1 (stereo not drawn) | inactive
53 | O=[N+]([O-])c1ccccc1C(F)(F)F | inactive
54 | CCC(=O)OCc1ccc(OC)cc1 | inactive
55 | CCC(C)=NO | inactive
56 | COc1cccc(OC)c1C(=O)O | inactive
57 | C=C1CC[C@H]2C[C@@H]1C2(C)C | inactive
58 | CCCCCC1CCCC(=O)O1 (stereo not drawn) | inactive
59 | Cc1cc2nc3c(=O)[nH]c(=O)nc-3n(C[C@H](O)[C@H](O)[C@H](O)CO)c2cc1C | inactive
60 | O=C(OCc1ccccc1)c1ccccc1 | inactive
61 | CCCCCCC1CCCC(=O)O1 (stereo not drawn) | inactive
62 | CC(=O)Nc1c(I)c(NC(C)=O)c(I)c(C(=O)O)c1I | inactive
63 | CC(C)=CCOC(=O)c1ccccc1 | inactive
64 | Oc1cccc2ccccc12 | inactive
65 | C=CN1CCCCCC1=O | inactive
66 | Oc1ccc(Oc2ccccc2)cc1 | inactive
67 | CNC[C@H](O)[C@@H](O)[C@H](O)[C@H](O)CO | inactive
68 | CN(C)c1ccc(C(c2ccccc2)c2ccc(N(C)C)cc2)cc1 | inactive
69 | CCCCCC[C@@H](O)C/C=C\CCCCCCCC(=O)O | inactive

Test system: not listed separately
Test: ATG_BRE_CIS: Attagene CIS-FACTORIAL HepG2 Assay for human Bone Morphogenetic Protein (BMP) Response Element (BRE) (AID 2282933)
Conditions: HepG2 BMP response element reporter, Attagene transcription factor profiling; actives raise or lower the signal
How it was run: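 Endogenous transcription factor activity at a BMP response element was monitored in transfected HepG2 cells 24 h after dosing. Fluorescent RT-PCR products were resolved by capillary electrophoresis, and activity was fitted in both directions versus DMSO.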

Row | Structure (SMILES) | outcome | AC50
70 | CNC(=C[N+](=O)[O-])NCCSCc1csc(CN(C)C)n1 | inactive | –
71 | O=C1CCCCCCCCCCCCCC1 | inactive | –
72 | O=C(O)/C=C/C(=O)O | inactive | –
73 | O=S(=O)(O)c1cccc2ccccc12 | inactive | –
74 | C/C=C(\C)C(=O)OCC/C=C\CC | inactive | –
75 | CN1CCCC1 | inactive | –
76 | CCCCCCC1CCC(=O)O1 (stereo not drawn) | inactive | –
77 | CCC(=O)OCc1ccc(OC)cc1 | inactive | –
78 | CCc1cc(C(N)=S)ccn1 | inactive | –
79 | COc1cccc(OC)c1C(=O)O | inactive | –
80 | COC(=O)[C@]1(C)CCC[C@@]2(C)[C@H]1CC=C1C=C(C(C)C)CC[C@@H]12 | – | 100 µM (active)
81 | Cc1cc2nc3c(=O)[nH]c(=O)nc-3n(C[C@H](O)[C@H](O)[C@H](O)CO)c2cc1C | inactive | –
82 | Cc1cc(-n2nc3ccc(Cl)cc3n2)c(O)c(C(C)(C)C)c1 | inactive | –
83 | c1ccc(CNc2ncnc3nc[nH]c23)cc1 | inactive | –
84 | CC(=O)Nc1c(I)c(NC(C)=O)c(I)c(C(=O)O)c1I | inactive | –
85 | CC(C)(C)NC(=O)[C@@H]1CN(Cc2cccnc2)CCN1C[C@@H](O)C[C@@H](Cc1ccccc1)C(=O)N[C@H]1c2ccccc2C[C@H]1O | inactive | –
86 | Oc1cccc2ccccc12 | inactive | –
87 | C=CN1CCCCCC1=O | inactive | –
88 | Oc1ccc(Oc2ccccc2)cc1 | inactive | –
89 | CC(=O)CCc1ccccc1 | inactive | –
90 | CNC[C@H](O)[C@@H](O)[C@H](O)[C@H](O)CO | inactive | –
91 | CN(C)c1ccc(C(c2ccccc2)c2ccc(N(C)C)cc2)cc1 | – | 100 µM (active)
92 | c1ccc2c(c1)Oc1ccccc1S2 | inactive | –
93 | CC[N+](CC)(CC(=O)Nc1c(C)cccc1C)Cc1ccccc1 (tested in a mixture with another compound) | inactive | –
